High-throughput results: PubChem BioAssay, several laboratories
Only some compounds are listed: those with a hit (about 3.4% of all), similar ones and a draw of the others.
AI-2 QS mod: Vibrio harveyi AI-2 quorum sensing modulation; Vibrio harveyi JMH597 AI-2 luminescence/OD600 ratio, 9 h; stronger effect = lower value; strain lacks LuxN and CqsS sensors; 0 = neutral-control median; actives 0.4% (n = 300,000); AID 2094; activity change, % at 7.5 µM; in the data active means activity change below about -75%, passing the limit was not always enough;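 further: luminescence divided by OD600 gain over 9 h not by final OD600 alone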
FXN GAA850 act: frataxin GAA850 promoter activation. HEK293 lucGAA850 FXN promoter luciferase reporter, 24 h; percent of 10 µM SAHA response. activation, % at 6 µM. actives 0.56% (n = 360,000). AID 540364;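 active means activation above the average of all compounds screened plus 3 SD, cutoff fixed separately per campaign, cut at about 7.5% in these data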
PG9 Ab binder: binds the HIV-1 gp120 antibody PG9 | TR-FRET gp120-PG9 antibody binding | inhibition, % at 6.7 µM | actives 0.43% (n = 360,000) | AID 624416; in the data active means inhibition above about 8.5%
SMARCA2 activ: increases SMARCA2 function in MMTV reporter cells; MG213 cells, MMTV-luciferase reporter, dexamethasone, overnight; activation, % at 9.1 µM; actives 1% (n = 370,000); in the data active means activation above about 7.8%
HSF1 inh: HSF1 inhibition | NIH3T3-HGL HSE-luciferase, MG132-induced, luminescence 8 h; stronger effect = lower value | activity change, negative = inhibition, % at 7.5 µM (by protocol) | actives 0.77% (n = 300,000);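 active means more than half of replicate wells show activity change below -50%, luminescence cut by over half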;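 further: luciferase reports HSF-1 transcriptional activity via heat shock element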
HSP90 inh: HSP90 refolding inhibition in rabbit reticulocyte lysate; inhibition, % at 5.6 µM; luciferase refolding luminescence, 3 h; actives 0.91% (n = 290,000);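 active means inhibition above the screen-wide mean plus 3 SD, computed separately per campaign, cut at about 16% in these data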;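 further: inhibitors lower the luminescence because luciferase stays unfolded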
HSP90 confirm: confirmation of HSP90 inhibitors; shares compounds with HSP90 inh; rabbit reticulocyte lysate, luciferase refolding luminescence, 3 h; inhibition, % at 5.9 µM; actives 64% (n = 2,300); AID 1846; in the data active means inhibition above about 18%
luciferase ctr: firefly luciferase inhibition, HSP90 counter-screen; shares compounds with HSP90 inh; purified native firefly luciferase, luminescence; inhibition, % at 5.9 µM; actives 48% (n = 2,300); AID 1847;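 active means inhibition above the mean inhibition of all tested sample wells plus 3 SD, cut at about 10% in these data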
Target sequence (P08659 whole entry, looked up): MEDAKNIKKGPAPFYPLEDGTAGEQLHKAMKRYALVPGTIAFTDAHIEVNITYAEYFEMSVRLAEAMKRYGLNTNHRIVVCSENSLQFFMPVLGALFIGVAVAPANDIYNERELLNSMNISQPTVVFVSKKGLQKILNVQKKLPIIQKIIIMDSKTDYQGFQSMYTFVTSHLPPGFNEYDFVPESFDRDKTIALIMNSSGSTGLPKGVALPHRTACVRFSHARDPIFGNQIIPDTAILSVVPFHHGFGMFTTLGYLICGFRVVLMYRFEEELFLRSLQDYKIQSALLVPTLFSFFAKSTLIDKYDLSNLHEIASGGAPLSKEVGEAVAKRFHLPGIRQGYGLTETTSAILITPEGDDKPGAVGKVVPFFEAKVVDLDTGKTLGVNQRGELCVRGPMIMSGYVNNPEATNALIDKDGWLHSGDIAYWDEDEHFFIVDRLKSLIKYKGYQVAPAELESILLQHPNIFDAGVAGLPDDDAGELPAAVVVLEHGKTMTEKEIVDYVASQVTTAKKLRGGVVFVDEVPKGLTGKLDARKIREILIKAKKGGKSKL
GAA30 counter: activates GAA30 frataxin promoter, counter-screen for GAA850 activators; shares compounds with FXN GAA850 act; HEK293 lucGAA30 FXN promoter luciferase, 24 h; DMSO = 0%, 5 µM ipriflavone = 100%; actives 66% (n = 1,900); activation, % at 6 µM; AID 588350;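 active means mean activation above the mean of solvent-only control wells plus 3 SD, cut at about 22% in these data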;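 further: counterscreen of GAA850 promoter hits where activity marks nonselective or luminescence artifacts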
GAA850 confirm: confirmation of GAA850 frataxin (FXN) promoter activators; shares compounds with FXN GAA850 act; HEK293 lucGAA850 FXN promoter luciferase reporter, 24 h; 100% = activation by SAHA; activation, % at 6 µM; actives 86% (n = 1,900);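 active means mean activation above a set limit taken from the primary screen, cut at about 8% in these data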
SMARCA2 act conf: confirmation of SMARCA2 (BRM) function activators. shares compounds with SMARCA2 activ. MG213 cells, MMTV-luciferase with dexamethasone, luminescence, overnight; MG213 cells expressing E1A, Rb sequestered; DMSO wells 0%, reference activator 100%. activation, % at 9.1 µM. actives 30% (n = 3,500);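 active means activation above its plate's cutoff, the mean activation of tested wells plus 3 SD, cut at about 7.9% in these data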
VP16 Luc act: GAL4-VP16 reporter activation counter-screen. shares compounds with SMARCA2 activ. HEK293 GAL4-VP16 pG5luc reporter, luciferase luminescence; scaled: DMSO wells 0%, SAHA wells 100%. activation, % at 9.1 µM. actives 41% (n = 3,500). AID 686939;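 active means activation above the solvent-only control well mean plus 3 SD, averaged across control plates, cut at about 5.2% in these data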
A number is an active result; – = inactive; · = no result given.

SMILES	AI-2 QS mod	FXN GAA850 act	PG9 Ab binder	SMARCA2 activ	HSF1 inh	HSP90 inh	HSP90 confirm	luciferase ctr	SMARCA2 act conf	VP16 Luc act	others
COCCNc1c(-c2cc3ccc(C)c(C)c3[nH]c2=O)nc2ccccn12	–	–	–	10	–	21	–	–	18	6.4
CCOc1ccc(OCc2ccc(C(=O)N3CCc4ccccc4C3)o2)cc1	–	–	–	13	–	24	33	–	–	–
Oc1cccc(/C=N/N=C/c2cccc(O)c2O)c1O	–	8.9	–	12	–	25	71	74	13	7.4	GAA30 counter=37;GAA850 confirm=18
O=C(NC1CCCC1)c1ccccc1OCc1ccccc1	–	–	–	–	–	–	·	·	·	·
O=S1(=O)c2ccc(N3CCCC3)cc2Oc2ccccc2CN1Cc1cn(Cc2ccc(F)cc2)nn1	·	·	·	–	·	·	·	·	·	·
C/C=C/c1ccccc1OCCCN1CCC(C(O)(c2ccccc2)c2ccccc2)CC1	·	·	·	–	·	·	·	·	·	·
NCCCC(C(=O)O)N(C(=O)OCc1ccccc1)C(=O)OCc1ccccc1 (stereo not drawn)	·	·	–	–	·	·	·	·	·	·
Cc1cc(C)c2nc(-c3ccccn3)cc(C(=O)Nn3cnnc3)c2c1	–	–	–	–	–	–	·	·	·	·
CCCNC(=O)c1cc(C2CCCCN2C(=O)OCC(C)C)on1 (stereo not drawn)	·	–	–	–	·	·	·	·	·	·
O=C(O)c1ccc(N/N=C/c2cc3ccccc3nc2Cl)cc1	–	11	–	13	–	28	–	–	–	12	GAA30 counter=120;GAA850 confirm=47
Fc1cccc(CNCc2ccc3c(c2)OCO3)c1	–	–	–	–	–	–	·	·	·	·
O=C(CCCc1ccccc1)Nc1ccc2c(c1)OCCO2	–	–	–	9.3	–	26	32	29	–	8.8
Cc1nc(-c2ccc([N+](=O)[O-])cc2)sc1C(=O)O	–	–	–	9.6	–	18	18	–	–	–
COc1ccc(C(=O)Nc2nnc(SCC(=O)NC3CC3)s2)cc1	–	–	–	8.2	–	23	29	16	–	13
Cc1ccc(-c2nc(C)c(C(=O)O)s2)cc1	–	–	–	11	–	75	85	17	9.5	7.4
Cc1cc(C(=O)CSc2ncccn2)c(C)n1Cc1ccco1	–	–	–	9.9	–	17	46	37	9.9	8.5
CCOc1cc(/C=N/Nc2cccc(C(=O)O)c2)ccc1OC(=O)c1ccccc1	–	–	–	11	–	37	96	32	–	18
CCOC(=O)c1cnc(-c2ccccc2)nc1Oc1ccc(Cl)cc1	–	–	–	–	–	–	·	·	·	·
COC(=O)[C@H](Cc1ccccc1)N1CC(N2CCCC2)CS1(=O)=O (stereo partly drawn)	·	·	–	–	·	·	·	·	·	·
Cc1ccc(Nc2ccc(C(=O)O)cc2N)cc1	–	·	–	9.4	–	20	–	–	–	9.5
C[C@H]1COc2cccc(F)c2S(=O)(=O)N1C	·	·	·	–	·	·	·	·	·	·
Cc1c(C)c2ccc(OCC(=O)Nc3ccccn3)cc2oc1=O	–	–	–	12	–	25	64	28	–	5.6
COc1cccc(N=Nc2ccc3ccccc3c2O)c1	–	–	–	8.0	-62	28	58	58	–	5.6
CC(C)CN(CC(C)C)C(=O)CSc1nc2cccnc2n1C	·	·	·	–	·	·	·	·	·	·
O=c1nc(N/N=C/C=C/c2ccccc2)cn[nH]1	–	–	–	12	–	23	78	65	12	6.7
SMILES	AI-2 QS mod	FXN GAA850 act	PG9 Ab binder	SMARCA2 activ	HSF1 inh	HSP90 inh	HSP90 confirm	luciferase ctr	SMARCA2 act conf	VP16 Luc act	others
CC(=O)Nc1cc(C(=O)OCC(=O)c2ccccc2)ccc1C	–	–	–	8.3	–	24	60	–	–	10
COc1ccc(NC(=O)C(NC(=O)c2ccc(=O)[nH]c2)c2ccc(C)cc2)cc1 (stereo not drawn)	–	–	–	–	–	–	·	·	·	·
CCOc1cccc(-c2nnc3n2N=C(c2ccc(OC)cc2)CS3)c1	·	·	·	–	·	·	·	·	·	·
Cc1ccsc1C(=O)N1CCCC(C)(C(=O)O)C1 (stereo not drawn)	·	–	–	–	·	·	·	·	·	·
Nc1ccc(N=Nc2ccc(O)cc2)c(N)n1	·	–	–	–	·	·	·	·	·	·
Cc1ccc(C)c(C(=O)COC(=O)c2cccc(N3C(=O)c4c(C)nc5ccccc5c4C3=O)c2)c1	–	–	–	14	–	27	–	–	–	–
Cc1cc(/C(N)=N/OC(=O)c2ccccc2Cl)no1	–	–	–	8.6	·	25	19	49	12	11
NS(=O)(=O)c1cc(C(=O)OC2CCOC2=O)ccc1Cl (stereo not drawn)	–	–	–	–	–	–	·	·	·	·
Cc1ccc(-c2cn3cccc(C)c3n2)cc1	–	–	–	14	–	18	29	28	–	12
COc1ccc(Nc2cc(Nc3ccc(OC)cc3)ncn2)cc1	–	–	–	–	–	–	·	·	·	·
Cc1ccc(C(=O)NC2CCCCN(Cc3ccc(Cl)cc3)C2=O)c(C)c1 (stereo not drawn)	·	·	·	–	·	·	·	·	·	·
CCCCC(=O)Nc1cccc(NC(=O)c2ccc(Br)cc2)c1	–	–	–	–	–	–	·	·	·	·
CC1(C(=O)Nc2ccc3c(c2)OCCO3)CN(S(C)(=O)=O)CC(=O)N1CCc1c[nH]c2ccccc12 (stereo not drawn)	·	·	–	–	·	·	·	·	·	·
